Values joined by “and” are separate entries in the source; they are usually repeats but may differ in a detail not shown here. Identical values can stand only once. Results filed as inconclusive are left out. Where a call stands in place of a potency, no number is given. The source holds several records for some structures; these can differ, active in one and inactive in another. Active and inactive are the calls of the source. Unless noted, the call rests on the fitted dose curve; in most records, active means well fitted curve in the direction sought with a large enough effect in the repeat runs; inconclusive means weak or mixed curves; inactive means no such curve, though single readings can be large; an effect the other way counts as inactive or inconclusive.
Target: Estrogen receptor (Homo sapiens) (UniProt P03372)
Assay: qHTS assay to identify small molecule agonists of the estrogen receptor alpha (ER-alpha) signaling pathway using the BG1 cell line (AID 743079); further: nearly all actives have a fitted effect of over 20% in size; further: potency means the concentration at half of the fitted maximal effect
Details: BG1Luc4E2 cells, ERE-luciferase agonist, 22 h; series mostly up to 70.3 µM

Estrogen receptor (Homo sapiens), sequence (P03372 whole entry, looked up): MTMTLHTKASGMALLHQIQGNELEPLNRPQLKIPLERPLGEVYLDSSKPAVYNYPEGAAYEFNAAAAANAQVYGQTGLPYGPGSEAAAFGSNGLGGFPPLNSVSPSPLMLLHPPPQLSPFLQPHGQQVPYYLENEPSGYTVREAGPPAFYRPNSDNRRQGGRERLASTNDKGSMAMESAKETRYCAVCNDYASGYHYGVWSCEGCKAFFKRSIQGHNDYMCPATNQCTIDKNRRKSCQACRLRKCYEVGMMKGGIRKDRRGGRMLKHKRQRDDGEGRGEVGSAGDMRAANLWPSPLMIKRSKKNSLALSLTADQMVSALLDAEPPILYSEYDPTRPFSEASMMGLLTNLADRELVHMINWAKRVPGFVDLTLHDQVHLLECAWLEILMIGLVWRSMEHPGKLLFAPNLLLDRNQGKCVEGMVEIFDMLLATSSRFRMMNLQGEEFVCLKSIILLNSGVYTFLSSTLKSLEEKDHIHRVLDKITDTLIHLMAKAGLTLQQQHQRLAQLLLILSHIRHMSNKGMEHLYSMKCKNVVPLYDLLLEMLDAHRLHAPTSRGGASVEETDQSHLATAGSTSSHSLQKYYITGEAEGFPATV

| Structure (SMILES) | Potency |
| --- | --- |
| CCCCCCCCCCOC(=O)c1ccccc1C(=O)OCCCCCCCCCC | inactive |
| Cc1cc(=O)[nH]o1 | inactive |
| C=CC(C)=O | inactive |
| O=C1C(=O)c2cccc3cccc1c23 | inactive |
| Clc1cc(C(Cl)(Cl)Cl)cnc1Cl | inactive |
| CCOP(=O)(OCC)O/C(=C/Cl)c1ccc(Cl)cc1Cl | inactive |
| BrCCCCBr | inactive |
| CC(O)(CS(=O)(=O)c1ccc(F)cc1)C(=O)Nc1ccc(C#N)c(C(F)(F)F)c1 (stereo not drawn) | inactive |
| COc1c(C(C)(C)C)cc([N+](=O)[O-])c(C)c1[N+](=O)[O-] | inactive |
| O=C(NCc1cccnc1)Nc1ccc([N+](=O)[O-])cc1 | inactive |
| CCOP(=S)(Oc1ccc([N+](=O)[O-])cc1)c1ccccc1 (stereo not drawn) | 27.3 µM (active) |
| Cl/C=C\C[N+]12CN3CN(CN(C3)C1)C2 | inactive |
| Cc1c(F)c(F)c(COC(=O)C2C(/C=C(\Cl)C(F)(F)F)C2(C)C)c(F)c1F (stereo not drawn) | inactive |
| O=C(OC1CCCCC1)c1ccccc1C(=O)OC1CCCCC1 | inactive |
| N#Cc1ccc(Cl)cc1 | inactive |
| O=C(O)C(F)(F)C(F)(F)C(F)(F)C(F)(F)C(F)(F)C(F)(F)C(F)(F)C(F)(F)C(F)(F)F | inactive |
| C(=NC1CCCCC1)=NC1CCCCC1 | 13.8 µM (active) and inactive |
| COc1nn(CSP(=S)(OC)OC)c(=O)s1 | inactive |
| CCOP(=S)(OCC)Oc1nc(Cl)c(Cl)cc1Cl | inactive |
| NC(=O)C(Cl)(Cl)Cl | 68.9 µM (active) |
| COP(=S)(Oc1cc(Cl)c(Br)cc1Cl)c1ccccc1 (stereo not drawn) | inactive |

System: not listed separately
Assay: qHTS assay to identify small molecule antagonists of the estrogen receptor alpha (ER-alpha) signaling pathway using the BG1 cell line (AID 743080; calls by dose curve;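 further: BG1 cells stimulated with 17beta-estradiol alongside compound; nearly all actives have a fitted effect of over 25% in size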; further: potency means the concentration at half of the fitted maximal effect)
Details: BG1Luc4E2 ERE-luciferase antagonist mode, luminescence; series mostly up to 70.3 µM
Method in brief: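 BG1-Luc-4E2 cells (endogenous full-length ER-alpha, stable 4×ERE-luciferase) were starved 5 days in phenol-red-free medium with 10% charcoal-stripped FBS, plated 24 h, then given compound plus 17beta-estradiol for 21.5 h at 37 C; ONE-Glo luminescence read after 30 min.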

| Structure (SMILES) | Potency |
| --- | --- |
| CC1(C)CCC(Cc2ccc(Cl)cc2)C1(O)Cn1cncn1 (stereo not drawn) | 61.1 µM (active) |
| CCOP(=O)(OCC)SCCSCC | inactive |
| CCCCCCCCCCOC(=O)c1ccccc1C(=O)OCCCCCCCCCC | inactive |
| Cc1cc(=O)[nH]o1 | inactive |
| C=CC(C)=O | inactive |
| O=C1C(=O)c2cccc3cccc1c23 | inactive |
| CCOP(=O)(OCC)O/C(=C/Cl)c1ccc(Cl)cc1Cl | 54.5 µM (active) |
| BrCCCCBr | inactive |
| CC(O)(CS(=O)(=O)c1ccc(F)cc1)C(=O)Nc1ccc(C#N)c(C(F)(F)F)c1 (stereo not drawn) | 29.8 µM (active) |
| COc1c(C(C)(C)C)cc([N+](=O)[O-])c(C)c1[N+](=O)[O-] | inactive |
| O=C(NCc1cccnc1)Nc1ccc([N+](=O)[O-])cc1 | inactive |
| CCOP(=S)(Oc1ccc([N+](=O)[O-])cc1)c1ccccc1 (stereo not drawn) | inactive |
| Cl/C=C\C[N+]12CN3CN(CN(C3)C1)C2 | inactive |
| Cc1c(F)c(F)c(COC(=O)C2C(/C=C(\Cl)C(F)(F)F)C2(C)C)c(F)c1F (stereo not drawn) | inactive |
| O=C(CBr)OCc1ccccc1 | inactive |
| N#Cc1ccc(Cl)cc1 | inactive |
| CCOP(=S)(OCC)Oc1cc(Cl)c(Br)cc1Cl | inactive |
| O=C(O)C(F)(F)C(F)(F)C(F)(F)C(F)(F)C(F)(F)C(F)(F)C(F)(F)C(F)(F)C(F)(F)F | inactive |
| C(=NC1CCCCC1)=NC1CCCCC1 | 2.45 µM (active) and 2.43 µM (active) |
| COc1nn(CSP(=S)(OC)OC)c(=O)s1 | inactive |
| CCOP(=S)(OCC)Oc1nc(Cl)c(Cl)cc1Cl | inactive |
| NC(=O)C(Cl)(Cl)Cl | inactive |
| COP(=S)(Oc1cc(Cl)c(Br)cc1Cl)c1ccccc1 (stereo not drawn) | inactive |
| CCCN(CCC)c1c([N+](=O)[O-])cc(S(C)(=O)=O)cc1[N+](=O)[O-] | inactive |

System: not listed separately
Assay: qHTS assay to identify small molecule antagonists of the estrogen receptor alpha (ER-alpha) signaling pathway using the BG1 cell line - cell viability counter screen (AID 743081);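 further: compound given together with 17beta-estradiol as the ER stimulus; nearly all actives have a fitted effect of over 45% in size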
Details: BG1Luc4E2 viability, CellTiter-Fluor, 22 h; series mostly up to 70.3 µM

| Structure (SMILES) | Potency |
| --- | --- |
| CC1(C)CCC(Cc2ccc(Cl)cc2)C1(O)Cn1cncn1 (stereo not drawn) | inactive |
| CCOP(=O)(OCC)SCCSCC | inactive |
| CCCCCCCCCCOC(=O)c1ccccc1C(=O)OCCCCCCCCCC | inactive |
| CCC(COC(=O)c1cc(OC)c(OC)c(OC)c1)(c1ccccc1)N(C)C (stereo not drawn) | inactive |
| Cc1cc(=O)[nH]o1 | inactive |
| C=CC(C)=O | inactive |
| Clc1cc(C(Cl)(Cl)Cl)cnc1Cl | inactive |
| CCOP(=O)(OCC)O/C(=C/Cl)c1ccc(Cl)cc1Cl | inactive |
| BrCCCCBr | inactive |
| S=C=NCc1ccccc1 | inactive |
| C=CC(=O)OC(C)(C)C | inactive |
| CC(O)(CS(=O)(=O)c1ccc(F)cc1)C(=O)Nc1ccc(C#N)c(C(F)(F)F)c1 (stereo not drawn) | inactive |
| COc1c(C(C)(C)C)cc([N+](=O)[O-])c(C)c1[N+](=O)[O-] | inactive |
| Clc1ccc(C2(Cn3cncn3)CC(Br)CO2)c(Cl)c1 (stereo not drawn) | inactive |
| O=C(NCc1cccnc1)Nc1ccc([N+](=O)[O-])cc1 | inactive |
| CCn1cc[n+](C)c1 | inactive |
| CCOP(=S)(Oc1ccc([N+](=O)[O-])cc1)c1ccccc1 (stereo not drawn) | inactive |

| Structure (SMILES) | Potency |
| --- | --- |
| Cl/C=C\C[N+]12CN3CN(CN(C3)C1)C2 | inactive |
| Cc1c(F)c(F)c(COC(=O)C2C(/C=C(\Cl)C(F)(F)F)C2(C)C)c(F)c1F (stereo not drawn) | inactive |
| O=C(CBr)OCc1ccccc1 | inactive |
| O=C(OC1CCCCC1)c1ccccc1C(=O)OC1CCCCC1 | inactive |
| COP(=O)(OC)O/C(=C/Cl)c1cc(Cl)c(Cl)cc1Cl | inactive |
| N#Cc1ccc(Cl)cc1 | inactive |
| ClCCCCBr | inactive |
| CCOP(=S)(OCC)Oc1cc(Cl)c(Br)cc1Cl | inactive |
| O=C(O)C(F)(F)C(F)(F)C(F)(F)C(F)(F)C(F)(F)C(F)(F)C(F)(F)C(F)(F)C(F)(F)F | inactive |
| O=C(O)CC(Cl)C(=O)O (stereo not drawn) | inactive |
| COc1nn(CSP(=S)(OC)OC)c(=O)s1 | inactive |
| CCOP(=S)(OCC)Oc1nc(Cl)c(Cl)cc1Cl | inactive |
| NC(=O)C(Cl)(Cl)Cl | inactive |
| COP(=S)(OC)Oc1cc(Cl)c(I)cc1Cl | inactive |
| COP(=S)(Oc1cc(Cl)c(Br)cc1Cl)c1ccccc1 (stereo not drawn) | inactive |
| CCCN(CCC)c1c([N+](=O)[O-])cc(S(C)(=O)=O)cc1[N+](=O)[O-] | inactive |
